A short description of test [1]: inhibitors of TNFa-induced NFkB p65 translocation, primary screen, imaging, HUVEC, MLSMR starter and 10KST1 sets (AID 438;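 active = inhibition above 20% together with a positive visual image hit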;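 also: compound added about 3h40 before a 20 min TNFalpha stimulation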;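 as to inhibition: signal is the nuclear over cytoplasmic p65 intensity ratio per well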). As to conditions: HUVEC TNFa-induced p65 nuclear translocation; cell count: measured here: nuclei count (cytotoxicity indicator), at 2.08 µM; inhibition: at 2 µM, stronger effect = higher value, 0% TNFa-plus-vehicle, 100% no-TNFa wells.
Test [2] in a line: inhibitors of mutant huntingtin aggregation, primary screen, imaging, exon1htt(103Q)mCFP cells, high-content imaging (AID 483;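 active = visual image review flags a hit and inhibition of aggregation exceeds 20%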;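 also: compound exposure lasted 3 days before fixation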;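 as to nuclei count: percent of the per-plate median nuclei count of sample wells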). As to conditions: exon1htt(103Q)mCFP cell line, aggregate imaging, at 2 µM; inhibition of aggregation: stronger effect = higher value; nuclei count: measured here: cell count, toxicity.
Test [3] in a line: inhibitors of E-selectin induction by TNFa, primary screen, imaging, HUVEC, immunofluorescence, MLSMR starter and 10KST1 sets (AID 487;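 active = visually confirmed hit in the image check and inhibition above 20%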;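 as to inhibition: signal is fraction of cell area covered by stained E-selectin grains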;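 as to nuclei count: 100% = median nuclei count of all wells on the same plate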). As to conditions: HUVEC TNFalpha-induced E-selectin immunofluorescence imaging, at 2 µM; inhibition: stronger effect = higher value; nuclei count: measured here: cell number, toxicity.
In test [4] the target is Voltage-gated potassium channel subunit beta-2 (Rattus norvegicus) (UniProt P62483). The test is described as follows: KvBeta enzyme negative modulators, primary screen, biochemical, NADPH fluorescence (AID 622;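 active = fluorescence slope higher than the sample average by over 3 SD, cut at about -0.22 in these data, passing the limit was not always enough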;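 also: slope of raw intensity against log time taken from 70 to 1610 s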). As to conditions: recombinant KvBeta, 4-cyanobenzaldehyde reduction, at 10 µM, stronger effect = higher value.
For test [5] the target is unchanged. As to the kind of experiment: KvBeta positive modulators, primary screen, biochemical, NADPH fluorescence (AID 623;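 active = NADPH fluorescence slope more negative than the mean of all samples by about 3 SD, 99.7% confidence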;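 also: fluorescence intensity change per second fitted from 20 to 320 s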). As to conditions: Recombinant KvBeta, NADPH fluorescence decrease slope, 10 min; at 10 µM; stronger effect = lower value.
The target of test [6] is Alpha-2C adrenergic receptor (Homo sapiens) (UniProt P18825). The test is described as follows: modulators of alpha2C/GIRK thallium flux, primary screen, cell-based, HEK293 alpha2C/GIRK1/2 (AID 624;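 active = fluorescence slope after compound addition differing from the mean of all screened samples at 99.7% confidence, in either direction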;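 also: slope of fluorescence ratio to pre-addition baseline per second over 15 to 24 s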). As to conditions: thallium flux BTC fluorescence, at 10 µM, actives lie on both sides.
The nature of test [7]: inhibitors of Sendai virus-induced IRF3 signaling, primary screen, TLR/RLR signaling modifier project, cell-based, Sendai virus stimulus, luciferase, 10K MLSCN set (AID 602276).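 Also: firefly luciferase from ISG56 promoter only with Renilla not read in this screen; 0% = Sendai virus plus DMSO and 100% = medium plus DMSO without virus.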 As to conditions: HEK293 RL24 IRF3 luciferase reporter, at 10 µM, stronger effect = higher value.
Test [8] is described as follows: inhibitors of poly I:C-induced TLR3 signaling, primary screen, cell-based, poly I:C stimulus, luciferase, 10K MLSCN set (AID 602277;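 active = inhibition of the reporter signal at or above 50%; inactive = inhibition below 50%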). As to conditions: HEK293-TLR3 RL24 IRF3 luciferase reporter, at 10 µM, stronger effect = higher value.

Activity calls are given as the source filed them.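 The calls were made as follows, unless noted: active = inhibition at or above 50% at 10 µM; inactive = inhibition below 50%.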

Voltage-gated potassium channel subunit beta-2 (Rattus norvegicus), sequence (P62483 whole entry, looked up): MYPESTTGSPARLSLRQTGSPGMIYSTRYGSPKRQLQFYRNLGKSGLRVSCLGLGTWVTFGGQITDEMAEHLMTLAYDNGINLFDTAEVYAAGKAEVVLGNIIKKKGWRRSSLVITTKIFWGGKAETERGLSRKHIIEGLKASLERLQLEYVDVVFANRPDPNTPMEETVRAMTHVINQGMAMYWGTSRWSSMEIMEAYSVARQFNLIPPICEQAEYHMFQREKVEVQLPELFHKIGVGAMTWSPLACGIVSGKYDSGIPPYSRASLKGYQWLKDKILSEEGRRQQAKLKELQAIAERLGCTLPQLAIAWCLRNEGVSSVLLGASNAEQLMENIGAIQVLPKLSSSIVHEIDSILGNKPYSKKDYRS
Alpha-2C adrenergic receptor (Homo sapiens), sequence (P18825 whole entry, looked up): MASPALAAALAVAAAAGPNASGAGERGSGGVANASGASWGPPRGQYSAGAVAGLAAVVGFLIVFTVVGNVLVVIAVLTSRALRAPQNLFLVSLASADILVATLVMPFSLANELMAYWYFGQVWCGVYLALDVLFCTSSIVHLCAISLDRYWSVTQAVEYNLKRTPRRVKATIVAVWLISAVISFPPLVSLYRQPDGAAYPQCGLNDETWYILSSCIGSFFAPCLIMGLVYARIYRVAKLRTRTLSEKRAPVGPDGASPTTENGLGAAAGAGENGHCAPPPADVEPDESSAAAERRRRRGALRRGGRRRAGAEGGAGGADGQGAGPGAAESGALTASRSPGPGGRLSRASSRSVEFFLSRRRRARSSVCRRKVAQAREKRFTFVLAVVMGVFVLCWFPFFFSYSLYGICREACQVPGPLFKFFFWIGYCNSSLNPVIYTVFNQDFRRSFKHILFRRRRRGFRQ

As for `CC(=O)Nc1ccc(OCC(O)Cn2nc(C)nc2C)cc1` (stereo not given), the cell count in test [1] came out at 357. Besides, the inhibition was 1.5% (inactive) in test [1], -160% (inactive) in test [3], 7.41% (inactive) in test [7] and 23.2% (inactive) in test [8]. Moreover, in test [2], the inhibition of aggregation is -13.4% (inactive). The nuclei count in test [2] amounted to 95.7%; in test [3], 120%. Also, the fluorescence slope in test [4] is -0.267 (inactive). Also, in test [5], the NADPH fluorescence slope was -1.1e-05 (inactive). In test [6], the slope was 0.00761 (inactive).
As for `O=c1c2ccccc2nc2n1CCN2`, the cell count in test [1] is 338. For the same compound, the inhibition was 4.6% (inactive) in test [1], -115% (inactive) in test [3], 21.2% (inactive) in test [7] and 20.6% (inactive) in test [8]. Also, the inhibition of aggregation in test [2] is -10.3% (inactive). Moreover, the values for the nuclei count in test [2] and in test [3] were 108% and 131%, respectively. Besides, the fluorescence slope in test [4] was -0.573 (inactive). The NADPH fluorescence slope in test [5] is 7.7e-06 (inactive). Also, in test [6], the slope was 0.00443 (inactive).
Regarding `CCn1c2ccccc2c2cc(N)ccc21`, the cell count in test [1] worked out at 705. Also, the inhibition was -34.5% (inactive) in test [1], -37.7% (inactive) in test [3], 8.66% (inactive) in test [7] and 15.3% (inactive) in test [8]. Moreover, the inhibition of aggregation in test [2] is 17.8% (inactive). The values for the nuclei count in test [2] and in test [3] were 91.5% and 107%, respectively. In addition, the fluorescence slope in test [4] is -0.458 (inactive). In addition, the NADPH fluorescence slope in test [5] is 5.8e-06 (inactive). Moreover, the slope in test [6] is 0.00355 (inactive).
As to `O=C(NCc1cccnc1)c1ccc2c(c1)OCO2`, the cell count in test [1] was 415. Further, the inhibition was 10.5% (inactive) in test [1], 4.1% (inactive) in test [3], -28.8% (inactive) in test [7] and -20% (inactive) in test [8]. In addition, in test [2], the inhibition of aggregation was -7.2% (inactive). In addition, the nuclei count in test [2] came out at 103%; in test [3], 110%. For the same compound, in test [4], the fluorescence slope was -0.53 (inactive). In addition, the NADPH fluorescence slope in test [5] is 3.1e-05 (inactive). In addition, in test [6], the slope was 0.00534 (inactive).
Consider `CCN(CC)CCNC(=O)CCn1c(=S)[nH]c2cc3c(cc2c1=O)OCO3`, for which the cell count in test [1] was 380. Also, the inhibition is -3% (inactive) in test [1], 7.2% (inactive) in test [3], -5.94% (inactive) in test [7] and 28.2% (inactive) in test [8]. The inhibition of aggregation in test [2] was -16.9% (inactive). The nuclei count in test [2] was 99.9%; in test [3] it was 114%. For the same compound, in test [4], the fluorescence slope was -0.501 (inactive). Besides, the NADPH fluorescence slope in test [5] was -2.4e-05 (inactive). Also, the slope in test [6] is 0.00645 (inactive).
For `COc1ccc(Cl)cc1S(=O)(=O)n1cnc2ccccc21`, the cell count in test [1] was determined as 725. In addition, the inhibition was -4.8% (inactive) in test [1], -42.3% (inactive) in test [3], 19.3% (inactive) in test [7] and 31.3% (inactive) in test [8]. The inhibition of aggregation in test [2] was -5.8% (inactive). Also, the nuclei count was determined as 92.3% in test [2] and 104% in test [3]. Further, in test [4], the fluorescence slope is -0.403 (inactive). In test [5], the NADPH fluorescence slope is 9.7e-06 (inactive). In test [6], the slope is 0.00504 (inactive).
For the compound `COc1ccc(C2=NO[C@@H]3C(=O)N(c4cccc(C)c4C)C(=O)[C@H]23)cc1OC`, in test [1], the cell count came to 599. Besides, the inhibition was -12.3% (inactive) in test [1], -41.7% (inactive) in test [3], -20.9% (inactive) in test [7] and -5.53% (inactive) in test [8]. The inhibition of aggregation in test [2] was 10% (inactive). For the same compound, the nuclei count worked out at 91.7% in test [2] and 105% in test [3]. Further, the fluorescence slope in test [4] is -0.588 (inactive). In test [5], the NADPH fluorescence slope is -4.9e-05 (inactive). In addition, the slope in test [6] is 0.00915 (inactive).
Consider `O=C1N(c2ccccc2)C2CS(=O)(=O)CC2N1c1ccc(Br)cc1` (stereo not given), for which the cell count in test [1] is 566. The inhibition in test [1] is -12.3% (inactive); in test [3], -32.1% (inactive); in test [7] it was 6.69% (inactive); in test [8], 17.5% (inactive). Besides, the inhibition of aggregation in test [2] is 4% (inactive). The nuclei count was determined as 88.5% in test [2] and 127% in test [3]. In addition, the fluorescence slope in test [4] was -0.432 (inactive). The NADPH fluorescence slope in test [5] is -1.5e-05 (inactive). In addition, the slope in test [6] was 0.00616 (inactive).
For the compound `Cc1c(NC2=NC3(CCCCC3)Cc3ccccc32)c(=O)n(-c2ccccc2)n1C`, the cell count in test [1] amounted to 716. Besides, the inhibition in test [1] was -5.3% (inactive); in test [3] it was 59.1% (active); in test [7], 13.1% (inactive); in test [8] it was 21.6% (inactive). Moreover, the inhibition of aggregation in test [2] was 6.1% (inactive). In addition, the nuclei count was 101% in test [2] and 72.3% in test [3]. Also, in test [4], the fluorescence slope is -0.354 (inactive). Further, the NADPH fluorescence slope in test [5] was -6.6e-05 (inactive). Moreover, in test [6], the slope is 0.00622 (inactive).
Consider `CC1=Nn2c(nnc2-c2ccccn2)SC1`, for which the cell count in test [1] stood at 378. Also, the inhibition in test [1] is 4.8% (inactive); in test [3] it was -158% (inactive); in test [7] it was 7.81% (inactive); in test [8], 11.5% (inactive). The inhibition of aggregation in test [2] was -0.1% (inactive). For the same compound, the nuclei count in test [2] is 68.5%; in test [3], 198%. The fluorescence slope in test [4] is -0.443 (inactive). For the same compound, the NADPH fluorescence slope in test [5] is -4.3e-05 (inactive). Moreover, the slope in test [6] is 0.00557 (inactive).
As for `Cc1cccc(-n2ncc3c(N(CCO)CCO)ncnc32)c1`, in test [1], the cell count turned out to be 635. In addition, the inhibition was 1.4% (inactive) in test [1], -35.6% (inactive) in test [3], -28.4% (inactive) in test [7] and -84.3% (inactive) in test [8]. In addition, the inhibition of aggregation in test [2] is -5% (inactive). Besides, the nuclei count in test [2] was determined as 53.9%; in test [3], 125%. In test [4], the fluorescence slope was -0.513 (inactive). The NADPH fluorescence slope in test [5] was -1.8e-05 (inactive). Moreover, the slope in test [6] was 0.00728 (inactive).
Regarding `Cc1ccc2[nH]cc(C(=O)CN3CCC4(CC3)OCCO4)c2c1`, the cell count in test [1] came out at 355. The inhibition in test [1] was 2% (inactive); in test [3], -18.9% (inactive); in test [7], 4.24% (inactive); in test [8], 7.68% (inactive). The inhibition of aggregation in test [2] was 14.9% (inactive). Besides, the figures for the nuclei count in test [2] and in test [3] were 88% and 122%, respectively. Further, in test [4], the fluorescence slope is -0.619 (inactive). In addition, the NADPH fluorescence slope in test [5] was -9.1e-06 (inactive). For the same compound, the slope in test [6] was 0.00468 (inactive).
With `CS(=O)(=O)N1CCCC(C(=O)N2CCOCC2)C1` (stereo not given), the cell count in test [1] came out at 683. The inhibition in test [1] is 1.2% (inactive); in test [3], -142% (inactive); in test [7], 11.5% (inactive); in test [8], 3.97% (inactive). In addition, in test [2], the inhibition of aggregation was 9.8% (inactive). The nuclei count in test [2] worked out at 92%; in test [3], 116%. Moreover, the fluorescence slope in test [4] was -0.566 (inactive). For the same compound, the NADPH fluorescence slope in test [5] is 6.2e-06 (inactive). The slope in test [6] is 0.00664 (inactive).
Turning to `CC(C)CCNC(=O)C1CCN(C(=O)N(C)C)CC1`, the cell count in test [1] is 556. Moreover, the inhibition in test [1] is 7% (inactive); in test [3] it was -28.5% (inactive); in test [7], 8.09% (inactive); in test [8], 19.5% (inactive). In test [2], the inhibition of aggregation was 13.3% (inactive). The nuclei count is 53.8% in test [2] and 104% in test [3]. In addition, in test [4], the fluorescence slope was -0.359 (inactive). The NADPH fluorescence slope in test [5] was -4.6e-05 (inactive). Besides, in test [6], the slope is 0.00555 (inactive).
On to `CCCCn1c(NCCC)nc2c1c(=O)[nH]c(=O)n2C`, for which the cell count in test [1] turned out to be 383. Besides, the inhibition in test [1] is -6.2% (inactive); in test [3], -38% (inactive); in test [7] it was 16% (inactive); in test [8] it was 29.1% (inactive). In addition, the inhibition of aggregation in test [2] is -0.7% (inactive). Also, the nuclei count in test [2] was determined as 114%; in test [3], 124%. For the same compound, the fluorescence slope in test [4] is -0.402 (inactive). In addition, the NADPH fluorescence slope in test [5] is -0.000106 (inactive). Besides, the slope in test [6] was 0.00598 (inactive).

The values are drawn from PubChem BioAssay.
